The whole screen tested about 310,000 compounds, of which about 14,000 (4.5%) showed an effect of 50% or more. The effect is printed as a negative number. Shown is part of a subset that was picked to be rich in strong results.
Target: human ether-à-go-go-related gene (hERG) potassium channel (human, UniProt Q12809)
Assay: primary screen, population patch clamp on CHO cells stably expressing hERG; higher = less effect of the substance
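Further: peak tail current of the secondary pulse compared with the same well before compound.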

Chain of human ether-à-go-go-related gene (hERG) potassium channel (Q12809 whole entry, looked up): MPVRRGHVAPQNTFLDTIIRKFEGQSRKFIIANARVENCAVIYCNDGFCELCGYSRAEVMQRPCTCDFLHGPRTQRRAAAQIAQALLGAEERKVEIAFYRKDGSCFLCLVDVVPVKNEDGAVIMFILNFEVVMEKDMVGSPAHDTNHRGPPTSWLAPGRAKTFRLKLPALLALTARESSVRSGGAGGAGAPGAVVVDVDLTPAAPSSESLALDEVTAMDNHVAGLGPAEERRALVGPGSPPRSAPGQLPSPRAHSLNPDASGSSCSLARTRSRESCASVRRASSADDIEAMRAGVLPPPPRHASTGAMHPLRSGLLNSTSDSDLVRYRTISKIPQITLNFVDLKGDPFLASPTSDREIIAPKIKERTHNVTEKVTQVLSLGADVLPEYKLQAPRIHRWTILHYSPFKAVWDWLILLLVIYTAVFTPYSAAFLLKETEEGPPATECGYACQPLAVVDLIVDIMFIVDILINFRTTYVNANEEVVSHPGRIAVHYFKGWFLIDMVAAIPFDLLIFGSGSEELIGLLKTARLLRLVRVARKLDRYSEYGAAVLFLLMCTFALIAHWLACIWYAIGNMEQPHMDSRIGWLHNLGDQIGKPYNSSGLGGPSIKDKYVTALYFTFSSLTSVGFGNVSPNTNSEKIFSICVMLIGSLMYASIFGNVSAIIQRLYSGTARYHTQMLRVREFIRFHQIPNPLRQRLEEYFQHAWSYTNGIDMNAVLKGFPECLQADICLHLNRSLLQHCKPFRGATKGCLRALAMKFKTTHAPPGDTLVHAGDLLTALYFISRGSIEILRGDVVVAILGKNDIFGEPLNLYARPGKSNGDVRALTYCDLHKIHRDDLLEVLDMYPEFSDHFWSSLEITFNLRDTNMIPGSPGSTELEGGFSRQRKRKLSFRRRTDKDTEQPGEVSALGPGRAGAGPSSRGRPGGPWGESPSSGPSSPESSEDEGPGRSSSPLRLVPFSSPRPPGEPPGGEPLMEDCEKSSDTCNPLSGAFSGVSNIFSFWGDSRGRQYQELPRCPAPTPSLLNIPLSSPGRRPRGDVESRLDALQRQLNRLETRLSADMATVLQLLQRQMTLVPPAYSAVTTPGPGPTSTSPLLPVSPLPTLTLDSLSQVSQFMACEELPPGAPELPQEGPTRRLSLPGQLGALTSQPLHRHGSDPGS

| Structure (SMILES) | hERG current change (%, negative = inhibition) at 10uM |
| --- | --- |
| O=C(COC(=O)c1cccs1)Nc1ccc(F)c(F)c1 | 12.2% |
| Cc1ccc(CN(C)CC(=O)Nc2cccc([N+](=O)[O-])c2)o1 | -58.4% |
| COc1ccc(N2CCN(C(=O)COC(=O)CNC(=O)c3cccc(OC(F)F)c3)CC2)cc1 | -43.7% |
| CCOc1ccc(OCCSc2nc3ccccc3[nH]2)cc1 | -0.985% |
| CCc1ccc(CN(C)C(=O)c2cc(=O)c3ccccc3o2)cc1 | -66.4% |
| CC1(C)CC(C(=O)NCCC(c2ccccc2)c2ccco2)CCO1 (stereo not drawn) | -9.31% |
| CCCCn1nnc(NC(=O)c2ccc(-c3cccc([N+](=O)[O-])c3)o2)n1 | -68.5% |
| Cc1ccc(-c2nc(C#N)c(NCCN3CCCCC3)o2)cc1 | -55.8% |
| CCOC(=O)Nc1c(O)ccc2oc(C)c(-c3ccccc3)c12 | -1.49% |
| COC(=O)c1ccc(N2CCN(C)CC2)c(NC(=O)COc2ccc(OC)cc2)c1 | -53.5% |
| NC(=O)C1CCN(C(=O)COc2ccc3ccccc3c2)CC1 | 18.2% |
| COc1cc(C(=O)Nc2cc(C)cc(C)c2)c(-n2cnnn2)cc1OC | 14.7% |
| Cc1cc(C(=O)COC(=O)c2cccn2C)c(C)n1Cc1ccco1 | 21.4% |
| O=C(O)C(=O)O.OCCN1CCN(CC(O)COC(c2ccc(F)cc2)c2ccc(F)cc2)CC1 (stereo not drawn) | -61.9% |
| O=S(=O)(N1CCCCC1)N1CCN(CC(O)COc2ccc3cc(Br)ccc3c2)CC1 (stereo not drawn) | 7.33% |
| COc1ccc(CCNC(=O)C2CC3Cn4c(nc5cc(Cl)c(Cl)cc54)C3N2C)cc1 (stereo not drawn) | -23.5% |
| CNC(=O)c1c(N)sc2c1CCCCC2 | -3.16% |
| CC1(C)O[C@@H]2[C@H](O1)[C@@H](COS(=O)(=O)[O-])O[C@H]2n1cnc2c(N)ncnc21.[K+] | 15.7% |
| CSc1cccc(NC(=O)/C=C/c2ccco2)c1 | 1.51% |
| COCCn1c(SCC(=O)N(C(C)C)C(C)C)nnc1-c1cc2ccccc2cc1O | -15.8% |
| C=C(C)C(=O)N1CC2(CC(c3cccc(NC(=O)/C=C\C=C/C)c3)=NO2)C[C@H]1C(N)=O (stereo partly drawn) | 0.942% |
| CCc1c(C)nc2cc(-c3cccc(Br)c3)[nH]n2c1=O | -3.6% |

| Structure (SMILES) | hERG current change (%, negative = inhibition) at 10uM |
| --- | --- |
| Cc1cccc(C2NC(c3cccc(C)c3)C(C)C(=O)C2C)c1 (stereo not drawn) | 8.92% |
| Cn1c(SCC(=O)NNC(=O)c2ccc(Br)cc2)nnc1-c1cccnc1 | 25.6% |
| Cc1ccc(OCCOC(=O)c2c(-c3ccccc3)noc2C)cc1 | 7.59% |
| CC(Sc1ccc(Cl)cc1)C(=O)NCC(c1ccco1)N1CCCCC1 (stereo not drawn) | -54.1% |
| CN(C)CCCNC(=S)N(Cc1cccs1)Cc1cc2cc3c(cc2[nH]c1=O)OCCO3 | 6.79% |
| Cc1cccc(-n2[nH]c3c4c(ccc3c2=O)C(=O)c2ccccc2C4=O)c1 | 4.95% |
| CCN(CC)CCCNC(=O)c1c(O)c2cc(F)cc3c2n(c1=O)C(C)CC3.Cl (stereo not drawn) | -50.5% |
| COc1cc([N+](=O)[O-])ccc1NC(=O)Nc1nc2c(s1)CCCC2 | 11.7% |
| COc1ccc2c(CC(=O)OCC(=O)Nc3ccc(C)cc3)coc2c1 | -1.56% |
| COc1ccc(NC(=O)CSc2nnc3ccc(-c4cccnc4)nn23)cc1 | -46.4% |
| COc1ccc(S(=O)(=O)CC(=O)c2cc3cccc(C)c3oc2=O)cc1 | 5.51% |
| COC(=O)C1=C(c2c(C)noc2C)C[C@@H]2CC[C@H]1N2C(=O)NCCO | 20% |
| c1ccc2c(c1)CCCC2NC1=NCCC1 (stereo not drawn) | -2.53% |
| Cc1ccc2c(c1)c1c(n2CC(O)CN2CCCCC2C)CCCC1 (stereo not drawn) | -42.6% |
| COc1cccc(C2=CC(c3ccccc3)n3ncnc3N2)c1 (stereo not drawn) | -2.39% |
| O=C(CN1CCOCC1)Nc1ncc(Cc2cccc3ccccc23)s1 | -23.3% |
| COc1ccc(CCN(C(=O)c2snc(C(N)=O)c2N)C(C)C(=O)NC2CCCCC2)cc1OC (stereo not drawn) | -13.9% |
| CSCC(=O)N1CCC(n2nccc2NC(=O)CCCc2ccccc2)CC1 | -17.6% |
| Cc1cccc2c1Sc1ccccc1CC2=O | 0.0655% |
| CCN(CC(=O)Nc1ccc(OC)cc1)CC(=O)Nc1cccc(C#N)c1 | 0.389% |
| CCc1ccc2oc(-c3ccc(OC)cc3)cc(=[NH+]c3c(C)n(C)n(-c4ccccc4)c3=O)c2c1.F[B-](F)(F)F | -71.7% |
| O=C(c1cn(Cc2ccccc2)c2ccccc12)C1CC1 | 7.67% |

| Structure (SMILES) | hERG current change (%, negative = inhibition) at 10uM |
| --- | --- |
| O=c1cnn(-c2ccccc2)c(-c2ccccc2)c1 | 3.33% |
| CC1CCN(C(=O)CN2C(=O)C(=O)N(C(C)C)C2=O)c2ccccc2S1 (stereo not drawn) | -4.64% |
| COc1ccc(C(=O)/C=C/Nc2ccc([N+](=O)[O-])cc2C)c(OC)c1 | 3.07% |
| O=S(=O)(NCc1cccs1)c1ccc(Br)s1 | 2.07% |
| O=C(OCc1ccc([N+](=O)[O-])cc1)C1CC(=O)N(Cc2ccccc2Cl)C1 (stereo not drawn) | -66.4% |
| CCOC(=O)C1CCN(Cc2ccc(OC)c(OCc3ccccc3)c2)CC1 | -38.3% |
| CN(C)CCCn1c(=O)n(C2CCCCC2)c(=O)c2c3c(sc21)CCCCC3 | -53.8% |
| Nc1nc(CN2CCN(c3ccccn3)CC2)nc(Nc2ccc(Cl)cc2)n1 | -74.8% |
| CC(C)Cc1nnc(NC(=O)CCC(=O)NC2CCCCCC2)s1 | -48.6% |
| COc1ccc(CC(=O)NCC2CCCN(Cc3cccc(SC)c3)C2)cc1 (stereo not drawn) | -34.6% |
| CC(C)n1cc(CN2CCCC(CO)(Cc3cccc(Cl)c3)C2)cn1 (stereo not drawn) | -24% |
| O=C(N/C(=C\c1cccc([N+](=O)[O-])c1)C(=O)N1CCOCC1)c1ccco1 | 14.9% |
| CCOc1ccc(C(=O)NC2CCCCCCC2)cc1 | 4.13% |
| COc1ccc(-c2noc(-c3ccccc3C(=O)NCc3ccco3)n2)cc1 | 3.2% |
| COc1ccc(NC(=O)NNC(=O)C(C)Oc2ccc3ccccc3c2)cc1 (stereo not drawn) | 8.34% |
| CCN(CC)S(=O)(=O)c1ccc(NC2c3ccccc3C(=O)N2CCN2CCOCC2)cc1 (stereo not drawn) | -37% |
| O=C(Nc1ccc(SC(F)F)cc1)c1ccc2nccnc2c1 | -17.1% |
| CCOC(=O)c1c(C)sc(Sc2ccc(Cl)cc2[N+](=O)[O-])c1OC | 11.3% |
| CN(C)C1(CNC(=O)c2ccc(Cl)c(S(=O)(=O)NCc3ccco3)c2)CCCCC1 | -37.3% |
| COc1cc(CNCc2cccnc2)ccc1OCc1ccccc1.Cl | -21.8% |
| O=C(NCc1ccccn1)c1ccc(=O)oc1 | 1.42% |
| O=[N+]([O-])c1ccc(OCC(O)CN(CCO)CCO)cc1 (stereo not drawn) | -54.8% |

| Structure (SMILES) | hERG current change (%, negative = inhibition) at 10uM |
| --- | --- |
| CN1CCN(C(=O)c2c(NC(=O)c3ccco3)sc3c2CCC(C(C)(C)C)C3)CC1 (stereo not drawn) | -69.5% |
| O=C(C1=C[C@@H](c2ccc(Br)cc2)C[C@@H](OCCCCO)O1)N1CCOCC1 | -15.7% |
| C=CCNC(=O)c1ccc(OC)cc1 | -12% |
| CCN1CCN(c2c(Cl)cccc2NC(=O)c2cccs2)CC1 | -73.8% |
| Cc1c(Cl)cccc1N=C1SCCN1C(=O)CN1C(=O)NC2(CCCC2)C1=O | -16.5% |
| CCc1ccc2[nH]c(=O)c(CN(CCCN3CCOCC3)C(=O)Nc3ccc(F)cc3)cc2c1 | -68.1% |
| Cc1ccc(NC(=O)C(=O)NCCN2CCN(S(C)(=O)=O)CC2)cc1 | 19.6% |
| O=C(Nc1ccccc1N1CCCCC1)c1cc(S(=O)(=O)N2CCOCC2)ccc1Cl | -4.01% |
| Cc1c(C(=O)N/N=C/c2ccc(-c3ccccc3[N+](=O)[O-])o2)sc(N)c1C#N | 12.1% |
| CN(C)S(=O)(=O)N1CCN(CC(O)COc2ccc(-c3ccccc3)cc2)CC1 (stereo not drawn) | -27.3% |
| COc1ccc(C(=O)NNC(=O)CCn2nnc(-c3ccc(Cl)cc3)n2)cc1OC | 19% |
| O=C(NC(=O)c1cccc(F)c1)OC[C@@H]1CCCN2CCCC[C@H]12 | -36.7% |
| CCOC(=O)c1ccc(-c2ccc(/C=C(\C#N)C(=O)NCc3cccs3)o2)cc1 | 18% |
| CN(CC(=O)Nc1ccc(C#N)cc1)Cc1ccc(Cl)cc1 | -68.6% |
| CSc1ccc(/C=N/N2CCN(Cc3ccccc3)CC2)cc1 | -5.46% |
| CCc1ccc(NC(=O)c2ccc3c(=O)n4c(nc3c2)CCCCC4)cc1 | -46.8% |
| Cc1ccc(-n2ncc3c2CC(C)(C)CC3NC(=O)c2ccccn2)cc1 (stereo not drawn) | -73.7% |
| COc1ccc(C2CC(c3ccc(F)cc3)n3nc(NS(C)(=O)=O)nc3N2)cc1 (stereo not drawn) | 8.06% |
| Cc1ccc(-c2nc(CS(=O)CC(=O)NCCCN3CC(C)CC(C)C3)c(C)o2)cc1 (stereo not drawn) | -19.9% |
| COc1ccc(/C=C/C(=O)Nc2ccccc2C(=O)NCC(c2ccc(OC)cc2)N(C)C)cc1 (stereo not drawn) | -49.6% |
| O=C(Nc1ccc2c(c1)OCO2)c1cc(-c2ccc(O)cc2)on1 | 22.4% |

Source: paper PMC4336329 (PLoS ONE, 2015)
